About 7,900 targets were measured; listed, in parts, are those with a hit and a random draw of the rest. About 0.6% of all pairs of compound and target were hits.
These targets were tested with O=C(CCCCCCNC(=O)c1cnc(N(c2ccccc2)c2ccccc2Cl)nc1)NO [citarinostat] (assay: log2 fold change, soluble protein after heating vs DMSO (PISA); higher = thermal stabilisation; K562 cells, 10 uM, 30 min; active = over 0.2 and 3.5 SD of the protein, either way, in both replicates (recomputed)).
Outline: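 Soluble protein was defined as the supernatant after 21,000xg for 90 min. It came from K562 cells at 2×10^6 cells/mL given 10 μM compound for 30 min, heated in aliquots for 3 min across 48°C-58°C, pooled, and extracted in PBS with 0.5% NP-40 at 4°C, and was quantified by TMTpro 16plex LC-MS/MS with equalised channel sums. Thermal stability against control samples, from duplicates, is reported as log2 fold change.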

Chain of UniProt Q9Y4E6 (Q9Y4E6 whole entry, looked up): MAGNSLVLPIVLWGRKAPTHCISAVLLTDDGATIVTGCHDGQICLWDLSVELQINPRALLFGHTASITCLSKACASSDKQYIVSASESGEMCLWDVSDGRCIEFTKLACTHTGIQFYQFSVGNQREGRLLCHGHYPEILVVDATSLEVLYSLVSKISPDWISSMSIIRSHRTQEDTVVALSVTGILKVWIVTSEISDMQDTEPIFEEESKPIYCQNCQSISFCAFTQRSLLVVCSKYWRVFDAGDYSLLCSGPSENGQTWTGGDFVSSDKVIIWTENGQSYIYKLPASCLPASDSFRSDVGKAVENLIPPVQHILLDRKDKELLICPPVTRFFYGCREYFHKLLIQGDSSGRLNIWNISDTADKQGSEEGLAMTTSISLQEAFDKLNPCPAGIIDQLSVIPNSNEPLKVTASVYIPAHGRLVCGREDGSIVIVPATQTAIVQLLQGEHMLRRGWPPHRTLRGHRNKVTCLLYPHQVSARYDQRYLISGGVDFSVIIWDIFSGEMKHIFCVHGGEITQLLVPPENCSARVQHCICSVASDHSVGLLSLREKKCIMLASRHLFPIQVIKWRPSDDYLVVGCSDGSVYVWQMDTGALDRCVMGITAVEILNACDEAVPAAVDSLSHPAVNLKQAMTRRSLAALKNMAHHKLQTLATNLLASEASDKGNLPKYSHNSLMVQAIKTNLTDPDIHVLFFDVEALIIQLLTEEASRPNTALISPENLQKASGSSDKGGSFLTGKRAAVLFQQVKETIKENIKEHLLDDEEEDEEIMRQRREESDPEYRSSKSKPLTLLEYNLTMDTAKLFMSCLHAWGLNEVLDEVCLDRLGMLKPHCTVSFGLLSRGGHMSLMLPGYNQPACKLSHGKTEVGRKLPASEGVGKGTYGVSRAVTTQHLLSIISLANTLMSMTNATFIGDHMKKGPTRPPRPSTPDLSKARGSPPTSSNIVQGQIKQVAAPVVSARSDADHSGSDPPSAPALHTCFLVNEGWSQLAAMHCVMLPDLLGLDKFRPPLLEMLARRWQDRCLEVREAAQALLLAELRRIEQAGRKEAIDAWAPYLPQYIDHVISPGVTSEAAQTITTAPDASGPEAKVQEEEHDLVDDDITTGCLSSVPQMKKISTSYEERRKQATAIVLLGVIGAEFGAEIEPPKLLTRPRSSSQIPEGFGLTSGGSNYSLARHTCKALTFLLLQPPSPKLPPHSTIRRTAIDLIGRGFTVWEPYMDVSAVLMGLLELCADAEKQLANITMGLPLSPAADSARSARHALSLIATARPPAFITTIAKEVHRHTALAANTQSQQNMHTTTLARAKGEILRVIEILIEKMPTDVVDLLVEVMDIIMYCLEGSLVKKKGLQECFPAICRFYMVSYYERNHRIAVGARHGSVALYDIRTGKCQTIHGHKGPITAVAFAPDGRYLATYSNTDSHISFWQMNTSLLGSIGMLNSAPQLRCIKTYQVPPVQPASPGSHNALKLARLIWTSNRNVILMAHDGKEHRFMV
Chain of UniProt Q9NX61 (Q9NX61 whole entry, looked up): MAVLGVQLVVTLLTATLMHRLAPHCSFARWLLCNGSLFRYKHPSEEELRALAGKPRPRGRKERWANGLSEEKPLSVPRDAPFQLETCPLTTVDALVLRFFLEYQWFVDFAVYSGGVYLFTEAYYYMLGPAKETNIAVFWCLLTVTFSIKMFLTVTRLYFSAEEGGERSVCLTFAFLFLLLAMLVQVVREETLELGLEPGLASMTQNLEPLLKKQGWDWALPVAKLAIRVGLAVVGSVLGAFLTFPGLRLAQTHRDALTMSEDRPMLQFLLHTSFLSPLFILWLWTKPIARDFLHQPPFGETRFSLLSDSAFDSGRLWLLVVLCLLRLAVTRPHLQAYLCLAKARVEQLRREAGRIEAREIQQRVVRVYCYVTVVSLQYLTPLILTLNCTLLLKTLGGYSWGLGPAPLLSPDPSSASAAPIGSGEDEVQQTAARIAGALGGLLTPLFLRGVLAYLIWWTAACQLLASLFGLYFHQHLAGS
Chain of UniProt A0PJW6 (A0PJW6 whole entry, looked up): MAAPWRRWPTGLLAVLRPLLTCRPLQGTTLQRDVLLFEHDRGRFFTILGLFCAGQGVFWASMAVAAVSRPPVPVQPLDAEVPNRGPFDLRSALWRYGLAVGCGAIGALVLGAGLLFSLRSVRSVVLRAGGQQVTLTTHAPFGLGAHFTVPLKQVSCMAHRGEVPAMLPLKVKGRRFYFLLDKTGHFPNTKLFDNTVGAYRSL
Chain of UniProt Q9H269 (Q9H269 whole entry, looked up): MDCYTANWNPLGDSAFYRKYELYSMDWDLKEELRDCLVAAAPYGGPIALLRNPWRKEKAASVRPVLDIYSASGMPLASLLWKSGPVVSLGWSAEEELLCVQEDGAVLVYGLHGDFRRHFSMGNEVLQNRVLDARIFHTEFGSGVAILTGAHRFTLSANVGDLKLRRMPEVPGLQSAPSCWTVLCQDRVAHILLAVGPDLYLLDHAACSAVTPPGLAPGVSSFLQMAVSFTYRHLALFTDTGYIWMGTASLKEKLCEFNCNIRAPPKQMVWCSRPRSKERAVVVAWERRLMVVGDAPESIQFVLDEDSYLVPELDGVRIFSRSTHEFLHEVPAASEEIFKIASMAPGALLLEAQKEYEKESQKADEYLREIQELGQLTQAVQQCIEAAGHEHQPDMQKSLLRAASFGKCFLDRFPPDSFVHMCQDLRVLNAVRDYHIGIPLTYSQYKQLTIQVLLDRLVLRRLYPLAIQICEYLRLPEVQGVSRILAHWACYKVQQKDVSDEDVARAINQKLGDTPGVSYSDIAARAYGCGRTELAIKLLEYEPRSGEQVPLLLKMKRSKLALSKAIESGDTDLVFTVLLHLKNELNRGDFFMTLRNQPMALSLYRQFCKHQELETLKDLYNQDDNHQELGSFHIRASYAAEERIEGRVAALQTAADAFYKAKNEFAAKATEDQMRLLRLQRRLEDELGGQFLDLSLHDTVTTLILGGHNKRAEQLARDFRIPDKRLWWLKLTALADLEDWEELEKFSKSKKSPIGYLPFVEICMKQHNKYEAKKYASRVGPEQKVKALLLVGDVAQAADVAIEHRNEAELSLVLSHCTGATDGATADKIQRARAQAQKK
Chain of UniProt Q9NV66 (Q9NV66 whole entry, looked up): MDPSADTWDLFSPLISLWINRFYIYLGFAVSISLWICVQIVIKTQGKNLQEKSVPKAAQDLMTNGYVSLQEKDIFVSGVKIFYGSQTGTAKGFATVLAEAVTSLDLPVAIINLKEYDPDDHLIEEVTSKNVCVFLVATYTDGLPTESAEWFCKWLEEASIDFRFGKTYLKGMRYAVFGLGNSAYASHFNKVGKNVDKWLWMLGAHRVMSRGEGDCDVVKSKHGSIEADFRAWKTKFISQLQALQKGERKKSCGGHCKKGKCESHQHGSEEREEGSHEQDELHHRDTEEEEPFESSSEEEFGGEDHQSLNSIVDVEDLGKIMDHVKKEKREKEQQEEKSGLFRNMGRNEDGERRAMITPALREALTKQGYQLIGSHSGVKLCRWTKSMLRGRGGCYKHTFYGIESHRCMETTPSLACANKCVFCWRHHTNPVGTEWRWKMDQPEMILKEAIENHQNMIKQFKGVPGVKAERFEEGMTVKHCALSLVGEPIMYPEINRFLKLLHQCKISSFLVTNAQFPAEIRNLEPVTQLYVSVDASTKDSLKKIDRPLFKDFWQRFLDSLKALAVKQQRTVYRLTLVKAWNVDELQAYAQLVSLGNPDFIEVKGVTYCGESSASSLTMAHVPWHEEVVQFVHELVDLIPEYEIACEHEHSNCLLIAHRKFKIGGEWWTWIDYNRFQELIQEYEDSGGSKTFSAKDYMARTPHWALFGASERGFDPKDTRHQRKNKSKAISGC
Chain of UniProt P12956 (P12956 whole entry, looked up): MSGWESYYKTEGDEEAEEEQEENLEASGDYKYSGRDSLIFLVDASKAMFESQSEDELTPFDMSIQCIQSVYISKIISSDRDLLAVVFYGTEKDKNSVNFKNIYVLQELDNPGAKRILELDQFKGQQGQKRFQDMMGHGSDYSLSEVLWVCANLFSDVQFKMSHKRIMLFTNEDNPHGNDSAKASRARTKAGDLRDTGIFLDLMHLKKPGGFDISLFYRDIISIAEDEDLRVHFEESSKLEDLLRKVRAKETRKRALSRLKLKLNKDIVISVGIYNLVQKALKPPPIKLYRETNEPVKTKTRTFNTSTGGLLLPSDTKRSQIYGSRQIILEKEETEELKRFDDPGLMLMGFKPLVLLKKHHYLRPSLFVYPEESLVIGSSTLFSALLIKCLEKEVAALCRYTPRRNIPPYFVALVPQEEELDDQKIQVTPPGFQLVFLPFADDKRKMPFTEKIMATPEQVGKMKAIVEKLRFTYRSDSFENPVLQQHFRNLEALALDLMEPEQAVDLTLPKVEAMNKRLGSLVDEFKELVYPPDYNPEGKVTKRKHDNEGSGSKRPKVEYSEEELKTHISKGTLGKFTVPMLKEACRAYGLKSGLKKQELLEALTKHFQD
Chain of UniProt Q9Y6I4 (Q9Y6I4 whole entry, looked up): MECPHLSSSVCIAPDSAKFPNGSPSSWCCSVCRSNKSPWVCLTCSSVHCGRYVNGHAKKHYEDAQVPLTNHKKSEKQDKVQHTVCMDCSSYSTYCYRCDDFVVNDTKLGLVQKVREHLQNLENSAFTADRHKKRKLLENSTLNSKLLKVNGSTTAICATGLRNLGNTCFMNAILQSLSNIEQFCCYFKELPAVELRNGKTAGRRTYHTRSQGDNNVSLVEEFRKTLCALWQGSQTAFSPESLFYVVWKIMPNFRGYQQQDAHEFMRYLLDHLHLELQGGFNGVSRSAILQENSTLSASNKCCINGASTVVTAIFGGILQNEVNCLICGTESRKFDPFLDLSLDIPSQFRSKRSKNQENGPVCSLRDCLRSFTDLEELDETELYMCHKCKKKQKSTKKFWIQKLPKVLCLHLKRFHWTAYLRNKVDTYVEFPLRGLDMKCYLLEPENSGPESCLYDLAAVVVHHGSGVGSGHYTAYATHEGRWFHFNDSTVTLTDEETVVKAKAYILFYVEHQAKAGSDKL
Chain of UniProt Q9UL33 (Q9UL33 whole entry, looked up): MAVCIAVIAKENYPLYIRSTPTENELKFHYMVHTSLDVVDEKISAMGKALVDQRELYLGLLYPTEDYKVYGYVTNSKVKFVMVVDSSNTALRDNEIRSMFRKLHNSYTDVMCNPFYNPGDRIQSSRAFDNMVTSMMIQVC

log2 fold change, inactive:
TRAPPC2L (UniProt Q9UL33) 0.031
UGDH (UniProt O60701) 0.145
WDR7 (UniProt Q9Y4E6) -0.125
TOMM5 isoform 2 (UniProt Q8N4H5) 0.039
USP7 (UniProt Q93009) 0.096
TYW1 (UniProt Q9NV66) 0.053
UBR2 (UniProt Q8IWV8) 0.05
TMEM161A (UniProt Q9NX61) 0.083
XPNPEP1 isoform 3 (UniProt Q9NQW7) 0.062
XRCC6 (UniProt P12956) 0.107
TNPO2 (UniProt O14787) 0.047
TRMT10C (UniProt Q7L0Y3) -0.018
UHRF1BP1L (UniProt A0JNW5) -0.032
TUBA4A (UniProt P68366) 0.031
USP3 (UniProt Q9Y6I4) 0.102
WBP4 (UniProt O75554) 0.055
VTA1 (UniProt Q9NP79) 0.054
UBE3D (UniProt Q7Z6J8) 0.012
VPS16 (UniProt Q9H269) 0.189
TXNRD1 (UniProt Q16881) 0.017
TMEM177 (UniProt Q53S58) 0.068
WDCP (UniProt Q9H6R7) 0.118
TMEM223 (UniProt A0PJW6) -0.031

— the supplement of paper PMC10849652
